Some of the results follow. Unmarked numbers belong to inactive results.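 How the source made its calls: active means at highest dose tested, delta Tm positive; inactive means the rest.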
Assay: Sypro Orange dye melt without protein, dose response, artefact control for Keap1-Nrf2 interaction inhibitor project, biochemical, thermal shift counterscreen, cherry-pick (AID 651858)
Settings: Sypro Orange dye-only thermal melt, no protein, top dose 50 µM, stronger effect = higher value

| Structure (SMILES) | delta Tm |
| --- | --- |
| O=C(Nc1ccccn1)C1CCN(S(=O)(=O)c2ccc3c(c2)OCCO3)CC1 | -21.3 °C |
| COc1ccc(C2c3ccc(O)cc3Oc3ncn(CCCO)c(=N)c32)cc1OC (stereo not given) | -26.7 °C |
| CCCC(=O)Nc1ccc(C(=O)NCCCn2ccnc2)cc1 | -28 °C |
| Nc1ccc2nc3c(=O)[nH]c(=S)[nH]c3nc2c1 | -27.3 °C |
| CCCC1OC23CCCCC2C(C#N)(C#N)C1(C#N)C(=N)O3 (stereo not given) | -28.4 °C |
